# The full data set covers some 7,900 targets. This sample favours those with a hit. About 0.6% of all pairs of compound and target were hits. A number with no mark means an inactive call.
# Experiments:
# Experiment in all cases: log2 fold change, soluble protein after heating vs DMSO (PISA); higher = thermal stabilisation; K562 cells, 10 uM, 30 min; active = over 0.2 and 3.5 SD of the protein, either way, in both replicates (recomputed)
# [1] = compound: CC1=C(C=C(C=C1)NC(=O)C2=CC(=CC=C2)C(C)(C)C#N)NC3=CC4=C(C=C3)N=CN(C4=O)C
# Outline: (§1)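 K562 cells at 2×10^6 cells/mL were exposed to 10 μM compound for 30 min, then aliquots were heated for 3 min across 48°C-58°C, pooled, and extracted in PBS containing 0.5% NP-40 at 4°C. The supernatant after 21,000xg for 90 min was taken as soluble protein and measured by TMTpro 16plex LC-MS/MS with channel sums equalised. Thermal stability is reported relative to control samples, with values from duplicates. Fold changes are given on a log2 scale.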
# [2] = compound: CC1=C(C=C(C=C1)NC(=O)C2=CC(=CC=C2)N(C)C)NC(=O)C3=CC=C(C=C3)O
# Outline: as §1
# [3] = compound: CC1=CC=C(C=C1)SC2=C3C=C(SC3=CN=C2)C(=O)N
# Outline: as §1
# [4] = compound: CC1=NC(=CC=C1)C2=C(N=C(N2)C(C)(C)C)C3=CC4=NC=CN=C4C=C3
# Outline: as §1
# Nexturastat A = compound: CCCCN(Cc1ccc(C(=O)NO)cc1)C(=O)Nc1ccccc1 [Nexturastat A]
# Outline: as §1
# vemurafenib = compound: CCCS(=O)(=O)Nc1ccc(F)c(C(=O)c2c[nH]c3ncc(-c4ccc(Cl)cc4)cc23)c1F [vemurafenib]
# Outline: as §1
# [5] = compound: CCCS(=O)(=O)Nc1ccc(F)c(C(=O)c2c[nH]c3ncc(Cl)cc23)c1F
# Outline: as §1
# [6] = compound: CCCc1cc(C)[nH]c(=O)c1CNC(=O)c1cc(-c2ccnc(N3CCN(C)CC3)c2)cc2c1cnn2C(C)C
# Outline: as §1
# givinostat = compound: CCN(CC)Cc1ccc2cc(COC(=O)Nc3ccc(C(=O)NO)cc3)ccc2c1 [givinostat]
# Outline: as §1
# barasertib = compound: CCN(CCCOc1ccc2c(Nc3cc(CC(=O)Nc4cccc(F)c4)[nH]n3)ncnc2c1)CCOP(=O)(O)O [barasertib]
# Outline: as §1
# UniProt Q9NV70, sequence (Q9NV70 whole entry, looked up): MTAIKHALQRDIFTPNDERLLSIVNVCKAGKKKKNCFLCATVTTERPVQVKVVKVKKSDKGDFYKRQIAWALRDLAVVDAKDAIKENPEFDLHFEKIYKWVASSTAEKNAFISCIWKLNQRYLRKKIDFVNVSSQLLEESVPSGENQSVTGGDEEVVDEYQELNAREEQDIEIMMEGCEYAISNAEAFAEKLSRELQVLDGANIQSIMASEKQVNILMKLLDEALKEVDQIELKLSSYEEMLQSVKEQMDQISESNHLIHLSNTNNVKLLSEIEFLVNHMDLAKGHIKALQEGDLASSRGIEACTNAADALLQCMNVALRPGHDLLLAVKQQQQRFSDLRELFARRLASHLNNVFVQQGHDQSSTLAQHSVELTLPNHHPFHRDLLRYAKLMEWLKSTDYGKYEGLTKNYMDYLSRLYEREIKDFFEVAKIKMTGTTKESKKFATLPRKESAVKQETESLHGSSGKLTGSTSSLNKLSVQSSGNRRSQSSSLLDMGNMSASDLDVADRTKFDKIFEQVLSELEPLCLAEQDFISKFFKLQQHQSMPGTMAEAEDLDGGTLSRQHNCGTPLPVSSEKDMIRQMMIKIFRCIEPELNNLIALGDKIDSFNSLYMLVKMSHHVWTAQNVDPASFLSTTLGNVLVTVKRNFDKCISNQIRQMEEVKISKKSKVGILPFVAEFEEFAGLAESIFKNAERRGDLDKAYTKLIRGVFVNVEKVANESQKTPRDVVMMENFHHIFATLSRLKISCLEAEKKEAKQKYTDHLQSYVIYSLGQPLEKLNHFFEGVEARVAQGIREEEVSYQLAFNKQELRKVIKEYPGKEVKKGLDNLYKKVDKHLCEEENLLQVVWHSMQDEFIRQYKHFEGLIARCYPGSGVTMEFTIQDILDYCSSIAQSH
# UniProt Q6P3W2, sequence (Q6P3W2 whole entry, looked up): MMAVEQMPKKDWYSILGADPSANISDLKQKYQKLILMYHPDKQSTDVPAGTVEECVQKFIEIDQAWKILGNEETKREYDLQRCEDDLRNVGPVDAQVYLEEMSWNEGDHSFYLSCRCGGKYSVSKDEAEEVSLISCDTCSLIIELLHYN
# UniProt Q16850, sequence (Q16850 whole entry, looked up): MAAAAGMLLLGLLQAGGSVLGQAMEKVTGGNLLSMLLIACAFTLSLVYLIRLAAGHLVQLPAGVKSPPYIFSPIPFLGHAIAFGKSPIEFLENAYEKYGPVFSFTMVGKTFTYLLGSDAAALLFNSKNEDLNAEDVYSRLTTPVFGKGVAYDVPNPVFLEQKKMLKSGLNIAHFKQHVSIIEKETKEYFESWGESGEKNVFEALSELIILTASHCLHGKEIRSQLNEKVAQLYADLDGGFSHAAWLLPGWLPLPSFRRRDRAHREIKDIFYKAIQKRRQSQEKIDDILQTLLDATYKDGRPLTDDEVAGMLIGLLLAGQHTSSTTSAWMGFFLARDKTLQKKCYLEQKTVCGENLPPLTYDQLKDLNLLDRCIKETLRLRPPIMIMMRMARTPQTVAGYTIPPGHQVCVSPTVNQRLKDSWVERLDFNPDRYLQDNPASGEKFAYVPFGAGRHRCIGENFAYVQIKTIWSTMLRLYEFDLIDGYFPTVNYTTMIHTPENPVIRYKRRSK
# UniProt P12259, sequence (P12259 whole entry, looked up): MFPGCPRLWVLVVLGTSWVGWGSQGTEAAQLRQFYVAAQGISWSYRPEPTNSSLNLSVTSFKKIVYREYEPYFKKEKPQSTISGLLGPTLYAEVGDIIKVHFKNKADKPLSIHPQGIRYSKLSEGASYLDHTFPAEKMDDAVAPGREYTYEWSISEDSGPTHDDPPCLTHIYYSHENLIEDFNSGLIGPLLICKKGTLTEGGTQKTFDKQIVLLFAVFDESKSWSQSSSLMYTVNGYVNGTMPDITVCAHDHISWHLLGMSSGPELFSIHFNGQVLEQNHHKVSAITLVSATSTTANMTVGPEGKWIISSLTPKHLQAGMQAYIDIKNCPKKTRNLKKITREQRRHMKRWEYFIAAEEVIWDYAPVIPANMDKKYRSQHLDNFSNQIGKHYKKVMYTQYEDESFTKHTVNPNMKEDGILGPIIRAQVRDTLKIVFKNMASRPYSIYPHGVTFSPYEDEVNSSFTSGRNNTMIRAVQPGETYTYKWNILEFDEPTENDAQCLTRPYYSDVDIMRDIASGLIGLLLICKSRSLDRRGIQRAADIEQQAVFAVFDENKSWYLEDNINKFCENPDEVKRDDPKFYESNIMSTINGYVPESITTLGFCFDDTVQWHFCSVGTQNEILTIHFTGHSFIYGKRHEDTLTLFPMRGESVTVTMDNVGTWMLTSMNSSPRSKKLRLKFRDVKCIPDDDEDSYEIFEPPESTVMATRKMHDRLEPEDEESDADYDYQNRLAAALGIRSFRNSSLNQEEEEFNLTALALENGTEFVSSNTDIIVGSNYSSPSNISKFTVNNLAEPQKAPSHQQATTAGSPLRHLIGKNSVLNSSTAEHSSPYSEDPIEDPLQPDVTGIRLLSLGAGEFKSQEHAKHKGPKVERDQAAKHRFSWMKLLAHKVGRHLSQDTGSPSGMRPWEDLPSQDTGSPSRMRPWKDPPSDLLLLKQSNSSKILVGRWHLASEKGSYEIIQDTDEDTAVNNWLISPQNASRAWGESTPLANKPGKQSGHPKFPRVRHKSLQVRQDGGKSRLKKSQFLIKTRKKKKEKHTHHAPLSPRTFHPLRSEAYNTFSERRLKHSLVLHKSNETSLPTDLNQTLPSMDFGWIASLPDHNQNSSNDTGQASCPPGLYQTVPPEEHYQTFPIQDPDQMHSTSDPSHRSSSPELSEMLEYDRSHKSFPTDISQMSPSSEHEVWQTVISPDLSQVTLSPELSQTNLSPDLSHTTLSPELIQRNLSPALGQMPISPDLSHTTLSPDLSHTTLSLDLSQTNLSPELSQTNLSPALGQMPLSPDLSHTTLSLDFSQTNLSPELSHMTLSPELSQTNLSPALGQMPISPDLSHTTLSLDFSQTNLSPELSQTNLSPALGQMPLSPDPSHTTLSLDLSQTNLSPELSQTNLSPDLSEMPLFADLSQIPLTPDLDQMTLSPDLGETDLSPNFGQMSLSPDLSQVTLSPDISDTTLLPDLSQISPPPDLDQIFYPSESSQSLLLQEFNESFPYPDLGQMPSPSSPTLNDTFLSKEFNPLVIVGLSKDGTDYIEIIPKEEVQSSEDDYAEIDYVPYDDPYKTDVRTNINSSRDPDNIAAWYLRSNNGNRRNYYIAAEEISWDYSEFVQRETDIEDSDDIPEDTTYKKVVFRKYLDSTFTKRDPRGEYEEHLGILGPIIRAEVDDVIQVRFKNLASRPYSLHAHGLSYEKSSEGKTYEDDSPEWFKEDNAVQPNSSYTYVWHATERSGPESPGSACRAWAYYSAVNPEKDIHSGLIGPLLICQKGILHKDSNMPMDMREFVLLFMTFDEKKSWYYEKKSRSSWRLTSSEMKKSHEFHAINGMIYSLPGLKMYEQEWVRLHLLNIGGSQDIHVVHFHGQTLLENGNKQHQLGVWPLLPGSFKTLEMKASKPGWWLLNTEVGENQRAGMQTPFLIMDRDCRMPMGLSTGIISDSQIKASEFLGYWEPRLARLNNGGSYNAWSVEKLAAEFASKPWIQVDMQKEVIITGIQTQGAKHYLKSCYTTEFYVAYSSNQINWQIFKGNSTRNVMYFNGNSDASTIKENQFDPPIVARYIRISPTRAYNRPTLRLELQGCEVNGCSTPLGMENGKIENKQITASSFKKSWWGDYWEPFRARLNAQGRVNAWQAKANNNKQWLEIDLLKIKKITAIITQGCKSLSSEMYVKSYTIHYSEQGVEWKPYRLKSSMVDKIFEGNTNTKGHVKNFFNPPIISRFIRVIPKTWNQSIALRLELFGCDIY
# UniProt Q9GZT9, sequence (Q9GZT9 whole entry, looked up): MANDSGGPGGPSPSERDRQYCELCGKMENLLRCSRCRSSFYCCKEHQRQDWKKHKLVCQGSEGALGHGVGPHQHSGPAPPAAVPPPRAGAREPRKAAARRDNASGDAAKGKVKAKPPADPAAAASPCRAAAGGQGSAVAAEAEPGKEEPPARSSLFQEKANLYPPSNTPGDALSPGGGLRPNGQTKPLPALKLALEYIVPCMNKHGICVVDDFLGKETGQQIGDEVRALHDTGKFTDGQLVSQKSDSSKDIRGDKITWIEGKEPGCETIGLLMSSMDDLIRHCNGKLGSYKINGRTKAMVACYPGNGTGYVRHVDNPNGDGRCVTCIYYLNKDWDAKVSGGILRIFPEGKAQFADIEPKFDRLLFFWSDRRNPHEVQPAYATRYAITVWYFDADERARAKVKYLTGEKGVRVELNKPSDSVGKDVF
# UniProt Q9H467, sequence (Q9H467 whole entry, looked up): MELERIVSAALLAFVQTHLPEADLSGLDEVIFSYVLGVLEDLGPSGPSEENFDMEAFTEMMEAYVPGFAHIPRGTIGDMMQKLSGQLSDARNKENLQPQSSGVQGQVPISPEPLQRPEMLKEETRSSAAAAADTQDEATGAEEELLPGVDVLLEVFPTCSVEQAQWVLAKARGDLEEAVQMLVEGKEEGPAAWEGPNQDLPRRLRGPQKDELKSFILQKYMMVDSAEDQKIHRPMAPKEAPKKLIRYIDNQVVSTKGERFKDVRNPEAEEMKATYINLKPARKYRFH
# UniProt O60888, sequence (O60888 whole entry, looked up): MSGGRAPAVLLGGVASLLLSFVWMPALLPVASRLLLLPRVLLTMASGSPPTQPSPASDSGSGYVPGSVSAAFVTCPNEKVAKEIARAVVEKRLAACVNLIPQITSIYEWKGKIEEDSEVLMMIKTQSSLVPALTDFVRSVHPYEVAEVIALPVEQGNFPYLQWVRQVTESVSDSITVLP
# UniProt Q96GE9, sequence (Q96GE9 whole entry, looked up): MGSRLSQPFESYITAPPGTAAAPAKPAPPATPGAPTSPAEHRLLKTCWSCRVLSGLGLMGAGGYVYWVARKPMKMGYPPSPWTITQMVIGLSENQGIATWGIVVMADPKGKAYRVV
# UniProt Q15369, sequence (Q15369 whole entry, looked up): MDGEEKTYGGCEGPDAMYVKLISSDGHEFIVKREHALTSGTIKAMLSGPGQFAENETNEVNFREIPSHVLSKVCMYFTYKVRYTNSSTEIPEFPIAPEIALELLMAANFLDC
Target,log2 fold change [1],log2 fold change [2],log2 fold change [3],log2 fold change [4],log2 fold change (Nexturastat A),log2 fold change (vemurafenib),log2 fold change [5],log2 fold change [6],log2 fold change (givinostat),log2 fold change (barasertib)
F5 (UniProt P12259),0.056,0.036,-0.027,0.011,-0.04,0.066,-0.016,-0.036,-0.01,0.034
EEF1AKNMT (UniProt Q8N6R0),0.078,-0.037,0.031,0.026,-0.026,0.084,0.062,0.075,0.04,0.076
EXOC1 (UniProt Q9NV70),-0.026,-0.01,0.019,0.027,0.115,-0.023,0.028,0.08,0.07,0.082
"EED, A0A5F9ZI63",0.005,-0.067,-0.012,-0.019,0.013,-0.02,0.025,-0.204 (active),0.082,-0.038
DMAC1 (UniProt Q96GE9),-0.173,0.041,0.116,0.005,-0.071,-0.18,-0.035,-0.04,-0.179,0.074
EGLN1 (UniProt Q9GZT9),-0.14,0.009,-0.013,0.048,-0.096,-0.007,0.006,0.017,-0.191,0.066
CYP51A1 (UniProt Q16850),0.063,-0.036,-0.098,-0.133,0.024,0.029,-0.015,0.07,0.007,0.01
E2F4 (UniProt Q16254),0.031,0.011,0.087,0.079,0.034,-0.001,0.02,0.021,0.05,0.054
DNAJC24 (UniProt Q6P3W2),-0.024,0.368,0.104,0.008,-0.208,0.008,-0.034,0.027,0.07,0.008
FAM114A2 (UniProt Q9NRY5),0.007,0.03,0.038,0.022,-0.053,0.001,0.061,-0.058,-0.017,0.01
FAM118B (UniProt Q9BPY3),0,0.03,0.037,0.055,0.099,0.048,0.003,0.044,0.063,0.093
EEF1A1 (UniProt P68104),-0.069,-0.068,0,0.052,0.086,0.031,0.022,0.089,-0.044,0.052
CUEDC2 (UniProt Q9H467),-0.03,-0.043,-0.001,-0.153,-0.019,0.009,0.032,-0.01,0.055,0.091
CTSC (UniProt P53634),-0.113,0.001,0.059,-0.003,-0.009,0.035,0.01,0.03,0.017,0.023
ELOVL1 (UniProt Q9BW60),-0.035,-0.065,0.064,0.044,0.03,-0.032,0.116,-0.063,0.067,0.028
DCAF10 (UniProt Q5QP82),-0.024,0.121,-0.015,-0.009,0.012,-0.044,0.002,-0.121,-0.094,-0.006
DCTN1 isoform 4 (UniProt Q14203),0.022,-0.017,0.015,-0.039,0.116,-0.015,0.019,0.102,0.104,0.033
CUTA isoform 2 (UniProt O60888),-0.121,-0.011,0.013,0.044,0.169,0,0.044,0.16,-0.044,0.015
DDOST (UniProt P39656),0.03,-0.013,-0.031,0.016,-0.01,0.003,-0.006,-0.001,0.006,0.008
DLD (UniProt P09622),-0.045,0.025,0.008,0.013,-0.058,-0.021,-0.01,0.029,-0.06,0
EXOC2 (UniProt Q96KP1),-0.03,-0.017,0.051,0.027,0.058,0.041,0.062,0.037,0.177,0.056
ELOC (UniProt Q15369),0.016,-0.034,0.008,0.001,-0.027,0.017,0.031,0,-0.035,0.026
EPHX2 (UniProt P34913),0.112,0.129,0.031,-0.017,0.193,-0.012,-0.025,-0.075,-0.014,-0.029
DDX4 (UniProt Q9NQI0),-0.451,0.035,-0.328,-0.336,0.263,-0.569,-0.447,0.327,0.271,-0.094
DTWD1 (UniProt Q8N5C7),0.05,-0.042,0.023,0.081,-0.072,0.115,-0.013,0.036,-0.172,-0.027
EVC2 (UniProt Q86UK5),-0.263,-0.146,-0.006,-0.018,0.046,-0.073,-0.054,0.16,0.06,-0.064
DHFR (UniProt P00374),-0.069,0.003,-0.086,-0.074,0.232,0.044,0.001,0.17,0.162,0.068
DDX5 (UniProt P17844),0.136,-0.131,0.036,0.112,0.033,0.142,0.174,0.036,0.178,0.122
DHRS1 (UniProt Q96LJ7),0.357,-0.143,-0.166,-0.202,0.096,0.29,-0.079,0.088,0.068,-0.05
DPP8 (UniProt Q6V1X1),-0.109,-0.026,-0.031,0.021,0.082,-0.056,-0.05,-0.176,-0.026,0.014
